# Results filed as inconclusive are left out. Activity calls are given as the source filed them. Unless noted, calls come from the whole dose curve.
# How the values were obtained:
# [1] = qHTS for Inhibitors of the Functional Ribonucleoprotein Complex (vRNP) of Lassa (LASV) Arenavirus: Viability assay - alamar blue signal for LASV Primary Screen (AID 1347083; calls by dose curve; tested in HEK293 reporter line; note: nearly all actives have a fitted effect of over 80% in size; note: potency is the fitted concentration of half-maximal effect)
# [2] = qHTS for Inhibitors of the Functional Ribonucleoprotein Complex (vRNP) of Lymphocytic Choriomeningitis Arenaviruses (LCMV): Viability assay - alamar blue signal for LCMV Primary Screen (AID 1347085; calls by dose curve; tested in HEK293 reporter line; note: nearly all actives have a fitted effect of over 80% in size; note: potency is the fitted concentration of half-maximal effect)
# [3] = molecular target: Nucleoprotein (Lymphocytic choriomeningitis virus (strain Armstrong)) (UniProt P09992); experiment: qHTS for Inhibitors of the Functional Ribonucleoprotein Complex (vRNP) of Lymphocytic Choriomeningitis Arenaviruses (LCMV): LCMV Primary Screen - GLuc reporter signal (AID 1347086); note: nearly all actives have a fitted effect of over 70% in size; note: potency is the fitted concentration of half-maximal effect; for activity change, negative = inhibition: % is set by controls: 0 for no effect and ±100 for the full control effect
# Nucleoprotein (Lymphocytic choriomeningitis virus (strain Armstrong)), sequence (P09992 whole entry, looked up): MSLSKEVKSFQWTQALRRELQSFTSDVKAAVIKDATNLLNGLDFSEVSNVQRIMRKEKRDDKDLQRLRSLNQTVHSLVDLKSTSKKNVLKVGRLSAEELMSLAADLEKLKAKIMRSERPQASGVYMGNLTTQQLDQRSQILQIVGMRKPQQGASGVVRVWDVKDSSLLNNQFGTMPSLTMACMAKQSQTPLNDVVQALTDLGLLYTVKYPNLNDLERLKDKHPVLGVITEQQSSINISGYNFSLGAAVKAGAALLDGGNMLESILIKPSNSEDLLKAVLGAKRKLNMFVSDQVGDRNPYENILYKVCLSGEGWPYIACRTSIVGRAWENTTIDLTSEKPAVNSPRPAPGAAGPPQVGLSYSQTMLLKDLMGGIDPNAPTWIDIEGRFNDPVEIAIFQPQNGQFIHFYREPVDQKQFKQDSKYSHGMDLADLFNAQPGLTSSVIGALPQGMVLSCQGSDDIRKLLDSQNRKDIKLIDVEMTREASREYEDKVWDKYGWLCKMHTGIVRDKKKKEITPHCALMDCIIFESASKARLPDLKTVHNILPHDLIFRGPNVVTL
# [4] = Cytotoxicity counterscreen for inhibitors of SARS-CoV-2 cell entry (AID 1645845); note: nearly all actives have a fitted effect of over 50% in size
# Outline: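 Expi293F/hACE2 cells seeded overnight; cpd pin-transferred in DMSO, 1 h preincubation, + media, 48 h 37 C 5% CO2; ATPLite 1step luminescence; normalized to cells and no cells.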
# [5] = Primary qHTS to identify inhibitors of SARS-CoV-2 cell entry (AID 1645846); conditions: activity change, negative = inhibition: at 57.1 µM (top of the series) unless noted; note: nearly all actives have a fitted effect of over 45% in size
# Outline: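 HEK293 cells stably expressing human ACE2, pre-treated 1 h with compound, then infected with MLV particles pseudotyped with Wuhan-Hu-1 spike (C-terminal 19-aa truncation). Luciferase luminescence after 48 h at 37 °C, normalised to spike PP and bald PP.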
# [6] = Confirmatory qHTS for VERO E6 Cytotoxicity Assay: Counterscreen for SARS-CoV-2 CPE Assay (AID 1508605); note: % is set by controls: 0 for no effect and ±100 for the full control effect; nearly all actives have a fitted effect of over 60% in size
# [7] = Confirmatory qHTS for activators (rescue) of SARS-CoV-2 Cytopathic Effect (CPE) (AID 1508606); note: 0% is about no effect; nearly all actives have a fitted effect of over 70% in size
# [8] = Confirmatory qHTS to identify inhibitors of SARS-CoV-2 cell entry (AID 1645844); note: potency is the fitted concentration of half-maximal effect; nearly all actives have a fitted effect of over 45% in size
# Outline: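 HEK293-ACE2 cells (Expi293F stably expressing human ACE2) were pretreated with compounds for 1 hr at 37C, then infected with MLV-based particles carrying Wuhan-Hu-1 spike (C-terminal 19-aa truncation). Luciferase luminescence read after 48 hr; normalized to spike PP (100%) and bald PP (0%).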
# [9] = VSVG counterscreen qHTS to identify inhibitors of SARS-CoV-2 cell entry (AID 1645847); note: potency is the fitted concentration of half-maximal effect; nearly all actives have a fitted effect of over 65% in size
# Outline: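 HEK293-ACE2 cells (Expi293F, human ACE2) pretreated 1 h with compound, then infected with MLV-based VSV-G pseudotyped particles for 48 h at 37 C; luciferase luminescence normalized to VSV-G PP and bald PP wells.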
# [10] = Validation screen for inhibitors of Lassa infection (AID 463096); note: potency is the fitted concentration of half-maximal effect
# [11] = molecular target: Alpha-galactosidase (Coffea arabica) (UniProt Q42656); experiment: Counterscreen for Glucocerebrosidase Inhibitors: qHTS Assay for Coffee Bean alpha-Galactosidase at pH 5.9 (AID 998; active = well fitted curve in the direction sought with a large enough effect; inactive = no such curve, though single readings can be large or run the other way;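 note: plate controls were uninhibited enzyme for no effect and no-enzyme basal signal for full effect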)
# Alpha-galactosidase (Coffea arabica), sequence (Q42656 whole entry, looked up): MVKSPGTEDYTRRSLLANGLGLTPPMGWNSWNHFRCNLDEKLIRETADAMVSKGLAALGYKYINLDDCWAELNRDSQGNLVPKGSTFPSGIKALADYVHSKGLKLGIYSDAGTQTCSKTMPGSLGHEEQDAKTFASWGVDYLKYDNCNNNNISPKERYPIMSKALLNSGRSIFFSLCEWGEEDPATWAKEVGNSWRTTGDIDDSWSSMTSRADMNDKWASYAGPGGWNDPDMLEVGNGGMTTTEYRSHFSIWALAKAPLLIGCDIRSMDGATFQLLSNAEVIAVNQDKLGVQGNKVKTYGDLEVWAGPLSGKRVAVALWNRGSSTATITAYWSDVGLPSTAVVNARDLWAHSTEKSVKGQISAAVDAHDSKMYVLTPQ
# Outline: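 Green coffee bean enzyme (2 nM final) was incubated with compounds (0.7 nM–77 uM) and 4-methylumbelliferyl alpha-D-galactopyranoside (80 uM) in citrate buffer pH 5.9, 20 min at room temperature. High-pH stop; fluorescence 365/440 nm; AC50 from Hill fits.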
smiles,measurement,setting,value
C=Cc1ncc(OC)c2c1[nH]c1ccccc12,Potency,[1],inactive
same,Potency,[2],inactive
CCCCC1CCC(=O)O1 (stereo not given),Potency,[1],inactive
same,Potency,[2],inactive
CC(=O)OC1CC2(O)C3CCC4CC(O)CCC4(C)C3CCC2(C)C1C1=CC(=O)OC1 (stereo not given),Potency,[1],0.282 µM (active)
same,Potency,[2],0.316 µM (active)
CC(=O)OCC(=O)[C@@]12OC(C)(C)O[C@H]1C[C@H]1[C@@H]3C[C@H](F)C4=CC(=O)C=C[C@]4(C)[C@@]3(F)[C@@H](O)C[C@@]12C,Potency,[1],inactive
same,Potency,[2],inactive
CC(Cc1ccccc1)(NC(=O)CN)c1ccccc1 (stereo not given),Potency,[1],inactive
same,Potency,[2],inactive
O=C(OCCOCCO)c1ccccc1Nc1cccc(C(F)(F)F)c1,Potency,[1],inactive
same,Potency,[2],inactive
CC[C@H]1OC(=O)[C@H](C)[C@@H](O[C@H]2C[C@@](C)(OC)[C@@H](O)[C@H](C)O2)[C@H](C)[C@@H](O[C@@H]2O[C@H](C)C[C@H](N(C)C)[C@H]2O)[C@](C)(O)C[C@H](C)C(=NOCOCCOC)[C@H](C)[C@@H](O)[C@]1(C)O,Potency,[1],inactive
same,Potency,[2],inactive
COC1C(O)C(C)OC(OC2CCC3(C)C(CCC4C3C(O)CC3(C)C(C5=CC(=O)OC5)CCC43O)C2)C1O (stereo not given),Potency,[1],0.251 µM (active)
same,Potency,[2],0.355 µM (active)
COc1cc(C(=O)NC2CCN(C)CC2)ccc1Nc1ncc2c(n1)N(C1CCCC1)CCC(=O)N2C(C)C,Potency,[1],27.3 µM (active)
same,Potency,[2],15.3 µM (active)
CC(=CCOc1ccc2ccc(=O)oc2c1)C1=CC(=O)C(C)(C)O1,Potency,[1],inactive
same,Potency,[2],inactive
O=C(O)CO,Potency,[1],inactive
same,Potency,[2],inactive
O=C(Nc1nc2cccc(-c3ccc(CN4CCS(=O)(=O)CC4)cc3)n2n1)C1CC1,Potency,[1],38.5 µM (active)
C/C=C/c1ccc(OC(C)[C@@H](O)c2ccc(O)c(OC)c2)c(OC)c1 (stereo not given in full),Potency,[1],inactive
same,Potency,[2],inactive
O=C(C=Cc1ccc(CN(CCO)CCc2c[nH]c3ccccc23)cc1)NO,Potency,[1],1.37 µM (active)
same,Potency,[2],1.37 µM (active)
CN[C@@H]1C[C@H]2O[C@@](C)([C@H]1OC)n1c3ccccc3c3c4c(c5c6ccccc6n2c5c31)C(=O)N[C@H]4O,Potency,[1],0.355 µM (active)
same,Potency,[2],2.73 µM (active)
CO[C@@H]1[C@@H](O)[C@H](O)[C@@H](n2c3c(Cl)cccc3c3c4c(c5c6cccc(Cl)c6[nH]c5c32)C(=O)NC4=O)O[C@@H]1CO,Potency,[1],1.93 µM (active)
same,Potency,[2],2.43 µM (active)
same,Potency,[3],3.06 µM (active)
CCC1=C[C@@H]2CN(C1)Cc1c([nH]c3ccccc13)[C@@](C(=O)OC)(c1cc3c(cc1OC)N(C)[C@@H]1[C@@](O)(C(=O)OC)[C@H](OC(C)=O)[C@]4(CC)C=CCN5CC[C@]31[C@@H]54)C2,Potency,[1],0.306 µM (active)
same,Potency,[2],0.217 µM (active)
CC[C@]12C=CCN3CC[C@@]4(c5cc([C@@]6(C(=O)OC)C[C@H]7C[C@@H](C(C)(F)F)CN(Cc8c6[nH]c6ccccc86)C7)c(OC)cc5N(C)[C@H]4[C@@](O)(C(=O)OC)[C@H]1OC(C)=O)[C@@H]32,Potency,[1],0.0172 µM (active)
COc1cc(C(=S)N2CCOCC2)cc(OC)c1OC,Potency,[1],inactive
same,Potency,[2],inactive
COc1cc(C)ccc1O,Potency,[1],inactive
same,Potency,[2],inactive
CO[C@H]1C[C@@H]2CC[C@@H](C)[C@@](O)(O2)C(=O)C(=O)N2CCCC[C@@H]2C(=O)O[C@H]([C@H](C)C[C@@H]2CC[C@H](OP(C)(C)=O)[C@H](OC)C2)CC(=O)[C@H](C)C=C(C)[C@@H](O)[C@@H](OC)C(=O)[C@H](C)C[C@H](C)C=CC=CC=C1C,Potency,[1],0.0109 µM (active)
same,Potency,[2],0.0153 µM (active)
C=CC(=O)Nc1cccc(Oc2nc(Nc3ccc(N4CCN(C)CC4)cc3)ncc2Cl)c1,Potency,[1],2.73 µM (active)
same,Potency,[2],1.72 µM (active)
same,Potency,[3],inactive
CCCCCN=C(N)NN=Cc1c[nH]c2ccc(OC)cc12,Potency,[1],6.11 µM (active)
same,Potency,[2],10.9 µM (active)
C=C1C(=O)O[C@@H]2C[C@@H](C)[C@@H]3C=CC(=O)[C@@]3(C)[C@@H](OC(C)=O)[C@H]12,Potency,[1],4.47 µM (active)
same,Potency,[2],4.47 µM (active)
C[C@@H](Oc1ccc2[nH]nc(C=Cc3cnn(CCO)c3)c2c1)c1c(Cl)cncc1Cl,Potency,[1],24.3 µM (active)
same,Potency,[2],27.3 µM (active)
Cc1ccc(S(=O)(=O)Nc2nc3ccccc3nc2Nc2ccc3nsnc3c2)cc1,Potency,[1],1.06 µM (active)
same,Potency,[2],2.11 µM (active)
same,Potency,[3],1.33 µM (active)
same,Potency,[4],inactive
same,"activity change, negative = inhibition",[5],-18.1% [at 27.1 µM]
COc1cc(Nc2nc3ccccc3nc2NS(=O)(=O)c2ccc(NC(=O)c3ccc(C)c(OC)c3)cc2)cc(OC)c1,Potency,[1],21.7 µM (active)
same,Potency,[2],13.7 µM (active)
same,Potency,[3],27.3 µM (active)
same,Potency,[6],inactive
same,Potency,[7],inactive
same,Potency,[4],inactive
same,Potency,[5],inactive
C[C@@H]1[C@H](O)[C@@H](C)C=CC=CC=CC=CC=CC=CC=C[C@H](O[C@@H]2O[C@H](C)[C@H](O)[C@H](N)[C@@H]2O)C[C@@H]2O[C@](O)(C[C@@H](O)C[C@@H](O)[C@H](O)CC[C@@H](O)C[C@@H](O)CC(=O)O[C@H]1C)C[C@H](O)[C@@H]2C(=O)O,Potency,[1],10.9 µM (active)
same,Potency,[2],8.63 µM (active)
same,Potency,[3],4.85 µM (active)
CNC(=O)CN1CCC(Oc2cc3c(Nc4cccc(Cl)c4F)ncnc3cc2OC)CC1,Potency,[1],0.0769 µM (active)
same,Potency,[2],0.0306 µM (active)
same,Potency,[3],0.0385 µM (active)
same,Potency,[4],inactive
same,"activity change, negative = inhibition",[5],-16.1%
O=C(Nc1ncc(-c2cc(C(F)F)nn2-c2c(Cl)cccc2Cl)s1)C1CC1,Potency,[1],0.968 µM (active)
same,Potency,[2],1.09 µM (active)
same,Potency,[3],3.85 µM (active)
same,Potency,[8],541 nM (active)
same,Potency,[9],1.36 µM (active)
N#CC(=C(\N)Sc1ccccc1N)/C(C#N)=C(/N)Sc1ccccc1N,Potency,[10],794 nM (active)
same,Potency,[1],inactive
same,Potency,[2],inactive
same,Potency,[3],inactive
COc1ccc2c(c1OC)C(=O)OC2[C@H]1c2c(cc3c(c2OC)OCO3)CCN1C (stereo not given in full),outcome,[11],inactive
same,Potency,[1],1.53 µM (active)
same,Potency,[2],1.53 µM (active)
same,Potency,[3],1.37 µM (active)
CCc1c2c(nc3ccc(O)cc13)-c1cc3c(c(=O)n1C2)COC(=O)[C@]3(O)CC,Potency,[1],0.109 µM (active)
same,Potency,[2],0.243 µM (active)
same,Potency,[3],0.217 µM (active)
same,"activity change, negative = inhibition",[5],-97.1%
C#C[C@]1(O)CC[C@@H]2[C@@H]3CCc4cc(O)ccc4[C@H]3CC[C@@]21C,Potency,[1],6.85 µM (active)
same,Potency,[2],3.06 µM (active)
same,Potency,[3],2.17 µM (active)

# Reference: PubChem BioAssay (NCATS)
